Results taken from PubChem BioAssay (EPA / NIEHS).
Results filed as inconclusive are left out. Activity calls are given as the source filed them. The calls were made as follows, unless noted: active = hit-call score of the fitted dose curve at least 0.9, where 1 is the maximum; inactive = score below 0.9.

Experiments:
[1] = read-out: Transforming Growth Factor (TGFB1), TGFB1 (gene 7040); assay: LTEA_HepaRG_TGFB1: Life Technologies and Expression Analysis (LTEA) Assay for Transforming Growth Factor (TGFB1) Transporter using HepaRG (AID 2283533); details: mRNA level, 48 h; actives raise or lower the signal
Outline: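 Expression change of TGFB1 in human HepaRG cells is measured after a 48 h chemical exposure, up to 100 uM in 0.5% DMSO vehicle. Curves are fitted in both directions relative to the DMSO baseline.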

[2] = read-out: TIMP1, TIMP1 (gene 7076); assay: LTEA_HepaRG_TIMP1: Life Technologies and Expression Analysis (LTEA) Assay for TIMP1 using HepaRG (AID 2283534); details: mRNA level, 48 h; actives raise or lower the signal
Outline: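 We dosed human liver HepaRG cultures for 48 hours with up to 100 uM test chemical and measured TIMP1 expression by qRT-PCR. Activity in either direction is fitted relative to the 0.5% DMSO vehicle.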

[3] = read-out: Thyroid Hormone Responsive (THRSP), THRSP (gene 7069); assay: LTEA_HepaRG_THRSP: Life Technologies and Expression Analysis (LTEA) Assay for Thyroid Hormone Responsive (THRSP) using HepaRG (AID 2283536); details: mRNA level, 48 h; actives raise or lower the signal
Outline: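 qRT-PCR read-out (Fluidigm TaqMan), housekeeping-normalized (ACTB/GAPDH/POLR2A). HepaRG, 48 h chemical exposure, 8-pt half-log series from 100 uM in 0.5% DMSO, duplicates. Bidirectional curve fit vs 0.5% DMSO baseline.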

[4] = read-out: Cellular tumor antigen p53 (Homo sapiens) (UniProt P04637); assay: LTEA_HepaRG_TP53: Life Technologies and Expression Analysis (LTEA) Assay for Tumor Protein P53 (TP53) using HepaRG (AID 2283537); details: mRNA level, 48 h; actives raise or lower the signal
Outline: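 HepaRG, 48 h exposure, top 100 uM, half-log 8-point, 0.5% DMSO vehicle, duplicates. Read: TP53 mRNA by TaqMan qRT-PCR, normalised to ACTB/GAPDH/POLR2A; bidirectional fit vs DMSO.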

[5] = read-out: UDP glucuronosyltransferase (UGT1A1), UGT1A1 (gene 54658); assay: LTEA_HepaRG_UGT1A1: Life Technologies and Expression Analysis (LTEA) Assay for UDP glucuronosyltransferase (UGT1A1) using HepaRG (AID 2283538); details: mRNA level, 48 h; actives raise or lower the signal
Outline: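 HepaRG, 48 h chemical exposure (top 100 uM, half-log 8-pt, 0.5% DMSO vehicle), duplicate wells; qRT-PCR (TaqMan, Fluidigm array) for UGT1A1 mRNA, housekeeping-normalized; bidirectional curve fit vs DMSO baseline.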

[6] = read-out: UDP glucuronosyltransferase (UGT1A6), UGT1A6 (gene 54578); assay: LTEA_HepaRG_UGT1A6: Life Technologies and Expression Analysis (LTEA) Assay for UDP glucuronosyltransferase (UGT1A6) using HepaRG (AID 2283539); details: mRNA level, 48 h; actives raise or lower the signal
Outline: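 Endpoint is UGT1A6 transcript induction or loss in a human liver cell line, quantified by TaqMan qRT-PCR 48 h after dosing. Concentrations ran from 100 uM downward in half-log steps in 0.5% DMSO; activity was fitted in both directions versus vehicle.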

[7] = read-out: X-box binding protein 1 (XBP1), XBP1 (gene 7494); assay: LTEA_HepaRG_XBP1: Life Technologies and Expression Analysis (LTEA) Assay for X-box binding protein 1 (XBP1) using HepaRG (AID 2283540); details: mRNA level, 48 h; actives raise or lower the signal
Outline: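 Human HepaRG monolayers receive test chemical for 48 h across an eight-point half-log series starting at 100 uM. XBP1 mRNA gain or loss is scored against DMSO by qRT-PCR.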

[8] = LTEA_HepaRG_LDH_cytotoxicity: Cytotoxicity Assessment in the Life Technologies and Expression Analysis (LTEA) Assay (AID 2283563; active = hit-call score of the fitted dose curve at least 0.9, where 1 is the maximum;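 as to AC50: LDH activity released into spent culture medium as a marker of cell death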)
Outline: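 Human HepaRG hepatic cells are treated with test chemicals for 48 h at up to 100 uM in 0.5% DMSO. Cytotoxicity is scored from medium LDH against the vehicle control.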

[9] = ATG_XTT_Cytotoxicity: Cytotoxicity Assessment in the Attagene TRANS-FACTORIAL HepG2 Assay (AID 2283584; active = hit-call score of the fitted dose curve at least 0.9, where 1 is the maximum)
Outline: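 Transfect HepG2 with GAL4-UAS reporter units, dose compound, incubate 24 h, then measure viable cell number by XTT. Fit concentration response against DMSO baseline.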

Measured: AC50

Cellular tumor antigen p53 (Homo sapiens), sequence (P04637 whole entry, looked up): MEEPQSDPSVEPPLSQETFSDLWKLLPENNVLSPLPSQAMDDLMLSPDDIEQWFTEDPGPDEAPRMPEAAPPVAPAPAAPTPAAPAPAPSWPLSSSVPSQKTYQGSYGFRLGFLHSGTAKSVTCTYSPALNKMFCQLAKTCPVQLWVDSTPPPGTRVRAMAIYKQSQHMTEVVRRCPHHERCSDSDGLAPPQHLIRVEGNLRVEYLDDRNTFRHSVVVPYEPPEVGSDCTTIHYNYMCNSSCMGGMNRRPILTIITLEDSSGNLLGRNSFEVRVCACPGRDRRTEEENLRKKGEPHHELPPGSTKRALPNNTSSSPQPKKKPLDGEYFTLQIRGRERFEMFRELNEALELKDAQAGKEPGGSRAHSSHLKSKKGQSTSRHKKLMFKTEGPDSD

CCC(C)(C)C(=O)O[C@H]1C[C@@H](C)C=C2C=C[C@H](C)[C@H](CC[C@@H]3C[C@@H](O)CC(=O)O3)[C@H]21
active: [3] 25.4 µM
inactive: all other assays above

CCOCCOCCOCCO
not listed: [7]
inactive: all other assays above

CNCc1ccc(NC(=O)c2c[nH]c3c2C(=O)CCC3)cc1
not listed: [7] | [9]
inactive: all other assays above

Cc1ccc(N)cc1O
active: [3] 25.2 µM
not listed: [7] | [9]
inactive: all other assays above

CC(C)CCCCCCCOC(=O)CCCCC(=O)OCCCCCCCC(C)C
not listed: [7]
inactive: all other assays above

C=CC(=C)CCC=C(C)C
not listed: [7]
inactive: all other assays above

CCCN(C1CCN(C(=O)C2CCNCC2)CC1)[C@@H]1CCc2ccc(OC)cc2C1
inactive: [1] | [2] | [4] | [9]
active: [3] 80.1 µM | [5] 69.3 µM | [6] 81 µM | [7] 28.2 µM | [8] 76.1 µM

CCOC(=O)CC(CC(=O)OCC)(OC(C)=O)C(=O)OCC
not listed: [7]
inactive: all other assays above

CC/C(=C\C(=N/O)C(N)=O)C(C)[N+](=O)[O-] (centres undefined)
inactive: all assays above

Nc1cccc(N)c1
inactive: all assays above

CC(C)=CCC/C(C)=C/CO
not listed: [7] | [9]
inactive: all other assays above

CCCCC(CC)COC(=O)CCCCCCCCC(=O)OCC(CC)CCCC (centres undefined)
not listed: [8]
inactive: all other assays above

CC[C@H](C)C(=O)O[C@H]1C[C@@H](C)C=C2C=C[C@H](C)[C@H](CC[C@@H]3C[C@@H](O)CC(=O)O3)[C@H]21
active: [5] 0.0554 µM
inactive: [1] | [2] | [4] | [6] | [8]

CC(C)=CCCC(C)CCO (centres undefined)
not listed: [7]
inactive: all other assays above

O=C(NS(=O)(=O)/C=C/c1ccccc1)c1ccc(F)cc1Cl
active: [3] 0.502 µM | [5] 17.1 µM
not listed: [7]
inactive: all other assays above

Cn1c(=O)cc(Oc2ccc(F)cc2F)c2cnc(NCC(C)(C)O)nc21
not listed: [7]
inactive: all other assays above

Oc1ccc2c(c1)-c1ccccc1C2
active: [3] 13.9 µM | [5] 30.4 µM
not listed: [7]
inactive: all other assays above

O=C(O)c1cccc(N(Cc2cccnc2)c2ccc(OC(F)F)c(OC(F)F)c2)c1
active: [5] 25 µM
inactive: all other assays above

COCCOc1cc2cc(C(=O)NC3CCN(C(C)C)CC3)n(CC(=O)Nc3ccc(Cl)cn3)c2cn1
active: [2] 18.2 µM | [3] 51.5 µM | [5] 82.2 µM | [8] 59.3 µM
inactive: [1] | [4] | [6]

CC(=O)c1ccc2c(c1)[C@H](NC(=O)c1ccc(F)cc1)[C@@H](O)C(C)(C)O2
active: [5] 22.6 µM
not listed: [7] | [9]
inactive: all other assays above

CC(C)CCCCCCOC(=O)c1ccc(C(=O)OCCCCCCC(C)C)c(C(=O)OCCCCCCC(C)C)c1
not listed: [7] | [9]
inactive: all other assays above

Cc1[nH]cnc1C[C@H]1CCc2c(C)c3ccccc3n2C1=O
active: [4] 73.7 µM | [5] 64.3 µM | [6] 33.5 µM | [8] 27.6 µM
inactive: [1] | [2] | [3] | [9]

CNS(=O)(=O)c1cc(C(=O)N2CCC(CCN3C4CCC3CC(n3c(C)nc5ccccc53)C4)(c3cccc(F)c3)CC2)c(Cl)cc1F (centres undefined)
active: [1] 19.4 µM | [5] 9.92 µM | [6] 50 µM | [8] 32.2 µM
inactive: [2] | [3] | [4]

Cc1ccc(C)c(O)c1
inactive: all assays above
